Results taken from PubChem BioAssay (NCI).
This is part of a sample that, as a whole, favours compounds with a hit. Of some 83,000 tested, about 20% had one in any assay.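 48-hour exposure, single concentration, 96-well plates; percent growth endpoint where 0 means no net growth. Active: below 10.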 A number with no mark means an inactive call. Calls of active or inactive are those of the source.

Each compound was assayed on CAKI-1 renal (assay: NCI-60 one-dose screen, 48 h (100 = growth as untreated, 0 = no growth, -100 = all killed)). Conditions: 10 µM unless noted.
COc1ccc(C2SCC(=O)N2NC(=O)c2ccc(NC(=O)c3ccccn3)cc2)cc1OC (centres undefined) was tested, and the growth was 96.9%. COc1cc(/C=C2\C=C(c3ccc(F)cc3)N(Cc3ccccc3)C2=O)cc(OC)c1OC was tested, and the growth was 63.3%. For COc1cccc(-c2nc3sccn3c2-c2ccnc(NCCCNS(=O)(=O)c3ccccc3)n2)c1, the growth was 52.5%. Work on COc1cc(NCCN=C(N)NC(N)=NC(C)C)c2ncccc2c1 yielded a growth of 95.3%. Work on Cc1ccc(Nc2ncnc3c2sc2ncccc23)cc1 yielded a growth of 104%. Work on COc1cccc(/C=C2\SC(N3CCN(c4ccccn4)CC3)=NC2=O)c1 yielded a growth of 104%. With CCOC(=O)C1=C(CSC(=S)N(C2CCCCC2)C2CCCCC2)N(C)C(=O)NC1c1ccccc1 (centres undefined) the growth was 25.4%. COc1cccc(-c2nc3sccn3c2-c2ccnc(NCCCNS(=O)(=O)c3ccc(F)cc3)n2)c1 was tested, and the growth was 30.9%. In the case of O=S(=O)(NCCCNc1nccc(-c2c(-c3ccccc3)nc3sccn23)n1)c1ccc(F)cc1, the growth is reported as 33.1%. With CCNC(=O)CCCCC(=O)c1c(C)[nH]c(/C=C2\N=C(c3ccc[nH]3)C=C2OC)c1C the growth was -29.9% (active). CCCCCCCCCCCCCCCCC(Br)C(=O)O (centres undefined) gave a growth of 101%. With COc1ccc(-c2nc3sccn3c2-c2ccnc(NCCCNS(=O)(=O)c3ccc4ccccc4c3)n2)cc1 the growth was 77.5%. Work on CC[C@]1(O)C[C@@H]2CN(Cc3c([nH]c4ccccc34)[C@@](C(=O)OC)(c3cc4c(cc3OC)N(C)[C@H]3[C@@](O)(C(=O)OC)[C@H](OC(C)=O)[C@]5(CC)[C@@H]6C[C@@H]6CN6CC[C@]43[C@@H]65)C2)C1 yielded a growth of 50.6%. With Cc1ccc(S(=O)(=O)NCCCNc2nccc(-c3c(-c4ccccc4)nc4sccn34)n2)cc1 the growth was 47.3%. In the case of COc1cc(OC)c(C(=O)/C=C/c2cccc(C#N)c2)c(OC)c1, the growth is reported as 15.9%. Work on O=S(=O)(NCCNc1nccc(-c2c(-c3ccccc3)nc3sccn23)n1)c1ccc(O)cc1 yielded a growth of 53.5%. CNC(=O)Cc1nc(-c2cccc(NS(=O)(=O)c3c(F)cccc3F)c2F)c(-c2ccnc(Nc3ccccc3)n2)s1 was tested, and the growth was 41.5%. For CCCCCCC[C@@H](O)CC(=O)N[C@H](CCCCN)C(=O)N[C@H](Cc1c[nH]c2ccccc12)C(=O)NC(CCCCN)C(=O)N[C@H](CC(C)C)C(=O)N[C@H](Cc1ccccc1)C(=O)N[C@H](CCCCN)C(=O)N[C@H](CCCCN)C(=O)N[C@H](CC(C)C)C(=O)N1CCCC1C(=O)N[C@H](CCCCN)C(=O)N[C@H](Cc1ccccc1)C(=O)N[C@H](CC(C)C)C(=O)N[C@H](Cc1c[nH]cn1)C(=O)N[C@H](CC(C)C)C(=O)N[C@H](C)C(=O)N[C@H](CCCCN)C(=O)N[C@H](CCCCN)C(=O)N[C@H](Cc1ccccc1)C(=O)O (some centres undefined), the growth was -70.3% (active). Compound CN1C(=O)[C@H]2c3c1cccc3[C@@]13NC(=O)O[C@H]1[C@H](CCC3(C)C)C2(C)C has a growth of 94.4%. Cc1cccc(-n2c(C)nc3ccc(NC(=O)NCCCl)cc3c2=O)c1 was tested, and the growth was 97.6%. In the case of CCCOC(=O)C1(O)CCCC1, the growth is reported as 102%. With COc1cc(OC)cc(-c2n[nH]nc2-c2ccc3c(c2)OCO3)c1 the growth was 36.5%.

These compounds were tested on A498 renal in the same assay as above. Conditions: 10 µM unless noted.
O=C(O)c1cn(C2CC2)c2cc(N3CCN(S(=O)(=O)c4ccc(Cl)c(Cl)c4)CC3)c(F)cc2c1=O showed a growth of 13.8%. Compound COc1ccc(/C=C/C(=O)c2ccc(B(O)O)cc2)cc1O has a growth of 61.8%. Work on O=C(Nc1ccc(OCc2nnc(-c3ccc(Cl)cc3)o2)c(F)c1)Nc1ccc(Cl)c(Cl)c1 yielded a growth of 67.9%. With Cc1cc(C)c(NC(=O)c2sc3nc4c(cc3c2N)CN(Cc2ccccc2)CC4)c(C)c1 the growth was 1.87% (active). CC(C)C[C@H](NC(=O)[C@@H](Cc1ccccc1)n1ccc(Nc2ccccc2)cc1=O)B(O)O was tested, and the growth was -47.3% (active). For Nc1c(C(=O)Nc2ccccc2)sc2nc3c(cc12)CCCCC3, the growth was -5.02% (active). With Cc1cc(Nc2nc(C(=O)Nc3ccccc3)nc3ccccc23)n[nH]1 the growth was -1.3% (active). In the case of COc1ccc(/C=C2\C(=O)N(C(=O)c3csc(NC(C)=O)n3)N=C2C)cc1, the growth is reported as 121%. CN=S(=O)(NC(=O)c1ccc(Cl)cc1Cl)c1ccc(Br)s1 (centres undefined) was tested, and the growth was 67.8%. In the case of COc1ccc(C2CC(c3cccs3)=NN2c2ccc(S(=O)(=O)NC(=O)Nc3ccc(C)cc3)cc2)cc1 (centres undefined), the growth is reported as 109%. Compound O=c1[nH]c2ccccc2cc1-c1nnc(Cc2ccccc2)o1 has a growth of 106%. Compound Oc1ccc(Cl)cc1-c1cc(-c2ccc(Cl)cc2)n[nH]1 has a growth of 84.3%. COc1c(NC[C@H]2OC(O)[C@H](O)[C@@H](O)[C@@H]2O)c(=O)c1=O (some centres undefined) was tested, and the growth was 73%. In the case of COc1ccc(-c2nnc(COc3ccc(NS(=O)(=O)c4ccc(OC)cc4)cc3F)o2)cc1, the growth is reported as 59.2%. For Nc1c(C(=O)Nc2ccccc2)sc2nc3c(cc12)CN(Cc1ccccc1)CC3, the growth was 26.5%. Cc1ccc(Oc2nc3ccccc3cc2-c2nnc(Cn3c(COc4ccccc4)nc4ccccc43)o2)cc1 gave a growth of 54.1%. For COc1cc(C(=O)/C=C/c2cc(C(=O)c3cc(OC)c(OC)c(OC)c3)ccc2OC)ccc1N, the growth was -6.91% (active).
